In PubChem BioAssay (NCATS):
Results filed as inconclusive are left out. The source made the active and inactive calls. Unless noted, calls come from the whole dose curve.

Assays:
[1] = qHTS for Inhibitors of the Functional Ribonucleoprotein Complex (vRNP) of Lassa (LASV) Arenavirus: LASV Primary Screen - GLuc reporter signal (AID 1347082; calls by dose curve; tested in HEK293 reporter line; note: nearly all actives have a fitted effect of over 60% in size)
[2] = qHTS for Inhibitors of the Functional Ribonucleoprotein Complex (vRNP) of Lassa (LASV) Arenavirus: Viability assay - alamar blue signal for LASV Primary Screen (AID 1347083; calls by dose curve; tested in HEK293 reporter line; note: nearly all actives have a fitted effect of over 80% in size)
[3] = qHTS for Inhibitors of the Functional Ribonucleoprotein Complex (vRNP) of Lymphocytic Choriomeningitis Arenaviruses (LCMV): Viability assay - alamar blue signal for LCMV Primary Screen (AID 1347085; calls by dose curve; tested in HEK293 reporter line; note: nearly all actives have a fitted effect of over 80% in size)
[4] = target: Nucleoprotein (Lymphocytic choriomeningitis virus (strain Armstrong)) (UniProt P09992); experiment: qHTS for Inhibitors of the Functional Ribonucleoprotein Complex (vRNP) of Lymphocytic Choriomeningitis Arenaviruses (LCMV): LCMV Primary Screen - GLuc reporter signal (AID 1347086); note: nearly all actives have a fitted effect of over 70% in size

Measured: Potency
Potency is the fitted concentration of half-maximal effect.

Sequence of Nucleoprotein (Lymphocytic choriomeningitis virus (strain Armstrong)) (P09992 whole entry, looked up): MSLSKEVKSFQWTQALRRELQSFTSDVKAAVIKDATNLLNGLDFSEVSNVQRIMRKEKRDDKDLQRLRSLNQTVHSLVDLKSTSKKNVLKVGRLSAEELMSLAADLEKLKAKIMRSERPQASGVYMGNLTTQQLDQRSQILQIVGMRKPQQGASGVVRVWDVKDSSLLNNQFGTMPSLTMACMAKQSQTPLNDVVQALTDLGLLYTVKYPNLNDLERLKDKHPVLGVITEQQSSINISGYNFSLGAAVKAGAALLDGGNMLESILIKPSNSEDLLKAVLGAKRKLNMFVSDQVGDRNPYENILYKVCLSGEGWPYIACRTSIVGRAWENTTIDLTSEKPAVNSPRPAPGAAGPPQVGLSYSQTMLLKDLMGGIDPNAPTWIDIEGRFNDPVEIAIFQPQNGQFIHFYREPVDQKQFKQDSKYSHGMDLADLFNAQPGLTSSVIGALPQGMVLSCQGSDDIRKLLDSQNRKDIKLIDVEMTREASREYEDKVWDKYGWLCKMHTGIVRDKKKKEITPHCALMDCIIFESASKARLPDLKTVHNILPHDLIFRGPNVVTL

CCN1CCC(n2cc(CNc3cc(Cl)c4ncc(C#N)c(Nc5ccc(F)c(Cl)c5)c4c3)nn2)CC1
inactive: [1] | [2] | [3] | [4]

CC(O)C(C)O (stereo not given)
inactive: [1] | [2] | [3] | [4]

COc1cc(C)c(C(=O)Oc2cc(C)c(C(=O)O)c(O)c2C)c(OC)c1C
inactive: [1] | [2] | [3] | [4]

CCCCCCCCCCCC(=O)c1c(O)cccc1O
inactive: [1] | [2] | [3] | [4]

COc1c(O)ccc2c1-c1c3c(cc4c1C(C2)N(C)CC4)OCO3 (stereo not given)
inactive: [1] | [2] | [3] | [4]

CC(C)(O)CC[C@@H](O)[C@](C)(O)C1CC[C@@]2(O)C3=CC(=O)[C@]4(O)C[C@@H](O)[C@@H](O)C[C@]4(C)C3CC[C@]12C (stereo not given in full)
inactive: [1] | [2] | [3] | [4]

Cn1c(=O)c2[nH]c(=O)[nH]c2n(C)c1=O
inactive: [1] | [2] | [3] | [4]

COc1cc(/C=C2/C(=O)Nc3ccccc32)cc(OC)c1O
inactive: [1] | [2] | [3] | [4]

C[C@@H]1OC(O[C@H]2[C@H](Oc3cc(O)c4c(=O)c(O)c(-c5ccc(O)cc5)oc4c3)O[C@H](CO)[C@@H](O)[C@@H]2O)[C@H](O)[C@H](O)[C@H]1O (stereo not given in full)
inactive: [1] | [2] | [3] | [4]

COc1c(O)c(O)c2oc(-c3ccccc3)cc(=O)c2c1OC
inactive: [1] | [2] | [3] | [4]

COc1cc2c(c(OC)c1CC=C(C)C)C[C@H](c1ccc(O)cc1O)CO2
inactive: [1] | [2] | [3] | [4]

COc1cc2c(cc1CC=C(C)C)C(=O)C[C@@H](c1ccc(O)cc1)O2
inactive: [1] | [2] | [3] | [4]

Nc1oc2ccccc2c1C(=O)Cc1ccccc1O[C@@H]1O[C@H](CO)[C@@H](O)[C@H](O)[C@H]1O
inactive: [1] | [2] | [3] | [4]

CC(C)=CCC/C(C)=C/COc1c2occc2cc2ccc(=O)oc12
inactive: [1] | [2] | [3] | [4]

CC(C)=CCCC(C)CCOC=O (stereo not given)
inactive: [1] | [2] | [3] | [4]

CCC(C)SSC(C)CC (stereo not given)
inactive: [1] | [2] | [3] | [4]

OCCC(O)CO (stereo not given)
inactive: [1] | [2] | [3] | [4]

CCn1nnc2c(N3CCOCC3)nc(-c3ccc(NC(=O)Nc4ccc(C(=O)N5CCN(C)CC5)cc4)cc3)nc21
active: [1] 54.4 nM | [2] 24.3 nM | [3] 30.6 nM | [4] 38.5 nM

c1ccc(-c2ccncc2)cc1
inactive: [1] | [2] | [3] | [4]

CC(O)C1C(=O)N2C(C(=O)O)=C(SC3CNC(C(=O)N(C)C)C3)C(C)C12 (stereo not given)
inactive: [1] | [2] | [3] | [4]

CCC(=O)Nc1ccccc1
inactive: [1] | [2] | [3] | [4]

OC[C@H]1O[C@@H](OC[C@H]2O[C@@H](O)[C@H](O)[C@@H](O)[C@@H]2O)[C@H](O)[C@@H](O)[C@@H]1O
inactive: [1] | [2] | [3] | [4]

COc1ccc2ccc(=O)oc2c1CC=C(C)C
inactive: [1] | [2] | [3] | [4]

CC(=O)O[C@@]1(C)C[C@@H](O)[C@]2(O)C=CO[C@@H](O[C@@H]3O[C@H](CO)[C@@H](O)[C@H](O)[C@H]3O)[C@@H]21
inactive: [1] | [2] | [3] | [4]

CC12CCC(=O)C=C1CCC1C2C(O)CC2(C)C(O)CCC12 (stereo not given)
inactive: [1] | [2] | [3] | [4]

COC(=O)C1=CO[C@@H](C)[C@@H]2CN3CCc4c([nH]c5ccccc45)[C@@H]3C[C@H]12
inactive: [1] | [2] | [3] | [4]

COc1cc2c(=O)c(-c3ccc(O)cc3)coc2cc1OC1OC(CO)C(O)C(O)C1O (stereo not given)
inactive: [1] | [2] | [3] | [4]

CC(C)N1[N]C(=C2C=c3cc(O)ccc3=N2)c2c(N)ncnc21
active: [1] 2730 nM | [2] 685 nM | [3] 1090 nM | [4] 611 nM

CCCCCOC(=O)CCC
inactive: [1] | [2] | [3] | [4]

O=C1N[C@@H](Cc2cnc[nH]2)C(=O)N2CCC[C@@H]12
inactive: [1] | [2] | [3] | [4]

CC1=C(O)C(=O)[C@@H]2O[C@@H]2C1=O
inactive: [1] | [2] | [3] | [4]

CC1(C)[C@H](O[C@H]2O[C@H](C(=O)O)[C@@H](O)[C@H](O)[C@H]2O[C@@H]2O[C@H](C(=O)O)[C@@H](O)[C@H](O)[C@H]2O)CC[C@@]2(C)[C@H]1CC[C@]1(C)[C@H]2C(=O)C=C2[C@H]3C[C@@](C)(C(=O)O)CC[C@]3(C)CC[C@]21C
inactive: [1] | [2] | [3] | [4]

O=C(O)c1cccc(Br)c1
inactive: [1] | [2] | [3] | [4]

C=C(C)[C@@H]1CCC2=CC(=O)C[C@@H](C)[C@]2(C)C1
inactive: [1] | [2] | [3] | [4]

COc1cc2cc(Oc3ccc4ccc(=O)oc4c3)c(=O)oc2cc1OC(C)=O
inactive: [1] | [2] | [3] | [4]

COc1cc2ccc(=O)oc2c(O)c1O
inactive: [1] | [2] | [3] | [4]

C[C@]12C[C@H](O)CC(CO)(CO)C1[C@H](O)C[C@@]13CC4[C@@H](CC12)[C@@]4(C)C3 (stereo not given in full)
inactive: [1] | [2] | [3] | [4]

CN[C@H]1[C@@H](O)[C@@H]2O[C@@H]3O[C@H](C)CC(=O)[C@]3(O)O[C@@H]2[C@@H](NC)[C@H]1O
active: [1] 5440 nM | [2] 7690 nM | [3] 2430 nM | [4] 1720 nM

O=C1/C(=C\c2ccc(O)c(O)c2)Oc2c1ccc(O[C@@H]1O[C@H](CO)[C@@H](O)[C@H](O)[C@H]1O)c2O
inactive: [1] | [2] | [3] | [4]

C[C@@H]1O[C@@H](O[C@H]2[C@H](O)[C@@H](O)[C@H](Oc3c(-c4ccc(O)c(O)c4)oc4cc(O)cc(O)c4c3=O)O[C@@H]2CO)[C@H](O)[C@H](O)[C@H]1O
inactive: [1] | [2] | [3] | [4]

CCCO
inactive: [1] | [2] | [3] | [4]

C/C(=C/CCC(C)(O)C1CC[C@@]2(C)[C@@H]3CC=C4[C@@H](CC[C@H](O[C@H]5O[C@@H](CO)[C@H](O)[C@@H](O)[C@@H]5O)C4(C)C)[C@]3(C)C(=O)C[C@]12C)CO[C@@H]1O[C@H](CO)[C@@H](O)[C@H](O)[C@H]1O (stereo not given in full)
inactive: [1] | [2] | [3] | [4]

CC1C(=O)OC2C1CCC1(C)CCC(=O)C(C)C21 (stereo not given)
inactive: [1] | [2] | [3] | [4]

C=CCc1c(OC)ccc2ccc(=O)oc12
inactive: [1] | [2] | [3] | [4]

CCCCCCCCCCCCCCCCCCOS(=O)(=O)O
inactive: [1] | [2] | [3] | [4]

CC/C=C\CCOC(=O)CC
inactive: [1] | [2] | [3] | [4]

CCN1C[C@]2(CO)CC[C@H](OC)[C@@]34C5C[C@H]6[C@H](OC)C5[C@](O)(C[C@H]6OC)[C@@](O)(C(OC)C23)[C@@H]14 (stereo not given in full)
inactive: [1] | [2] | [3] | [4]

C[C@]12CC[C@H](O)CC1=CCC1C2CC[C@@]2(C)C1C[C@@H](O)[C@@H]2O (stereo not given in full)
inactive: [1] | [2] | [3] | [4]

CC(C)=CC(=O)O[C@@H]1Cc2cc3ccc(=O)oc3cc2OC1(C)C
inactive: [1] | [2] | [3] | [4]

COc1cc2cc(Oc3ccc4ccc(=O)oc4c3)c(=O)oc2cc1OC1OC(COC(=O)CC(C)(O)CC(=O)O)C(O)C(O)C1O (stereo not given)
inactive: [1] | [2] | [3] | [4]

CC(C)=CCC[C@](C)(O[C@@H]1O[C@H](CO)[C@@H](O)[C@H](O)[C@H]1O)[C@H]1CC[C@]2(C)[C@@H]1[C@H](O)C[C@@H]1[C@@]3(C)CC[C@H](O[C@@H]4O[C@H](CO)[C@@H](O)[C@H](O)[C@H]4O[C@@H]4O[C@H](CO)[C@@H](O)[C@H](O)[C@H]4O)C(C)(C)[C@@H]3[C@@H](O)C[C@]12C
inactive: [1] | [2] | [3] | [4]

Nc1nc(Cl)nc2c1ncn2[C@@H]1O[C@H](CO)[C@@H](O)[C@H]1F
active: [2] 2170 nM | [3] 243 nM
inactive: [1] | [4]

CCCn1c(=O)c(C)cn2nc(N)nc12
inactive: [1] | [2] | [3] | [4]

COc1cc2nc3occc3c(OC)c2cc1OC
inactive: [1] | [2] | [3] | [4]

C=C1[C@H]2C[C@H]3[C@H]4N5C[C@]6(C)CCC[C@]47[C@H]([C@H]2O)[C@]3(C[C@]5(O)[C@H]67)[C@@H]1O
inactive: [1] | [2] | [3] | [4]

CO[C@H]1C=CO[C@@]2(C)Oc3c(C)c(O)c4c(O)c(c(C=NN5CCN(C)CC5)c(O)c4c3C2=O)NC(=O)C(C)=CC=C[C@H](C)[C@H](O)[C@@H](C)[C@@H](O)[C@@H](C)[C@H](OC(C)=O)[C@H]1C
inactive: [1] | [2] | [3] | [4]

COc1cc2c(cc1OC)C(C(=O)c1ccc(OC)c(OC)c1O)=NCC2
inactive: [1] | [2] | [3] | [4]

C=CC[C@]12C=C(OC)C(=O)C=C1O[C@@H](c1ccc3c(c1)OCO3)[C@H]2C
inactive: [1] | [2] | [3] | [4]

COc1ccc(C(C)=O)cc1
inactive: [1] | [2] | [3] | [4]

O=C(O)c1cc(O)c2ccccc2c1O
inactive: [1] | [2] | [3] | [4]
